Inconclusive results are not listed. Where a call stands in place of a potency, no number is given. Activity calls are given as the source filed them. Calls follow the shape of the dose curve; as a rule, active = well fitted inhibition curve with a large enough effect; inconclusive = small, poorly fitted or top-dose-only effect; inactive = flat fitted curve, though single readings scatter.
target: Calcium and integrin-binding protein 1 (Homo sapiens) (UniProt Q99828); assay: Primary qHTS for Identification of Calcium Integrin Binding Protein 1 (CIB1) Competitor (AID 1508620); settings: CIB1-GST / FITC-alphaIIb peptide fluorescence polarization; series mostly up to 114 µM;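 also: GST tagged CIB1 binding a fluorescein labelled alphaIIb integrin peptide tracer; top concentration of the series differs between compounds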
Sequence (Q99828 whole entry, looked up): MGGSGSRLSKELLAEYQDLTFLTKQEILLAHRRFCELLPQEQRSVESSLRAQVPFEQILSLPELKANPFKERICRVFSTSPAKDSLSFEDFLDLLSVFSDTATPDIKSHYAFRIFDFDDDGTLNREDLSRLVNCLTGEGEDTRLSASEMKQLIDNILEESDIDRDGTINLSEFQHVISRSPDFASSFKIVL
Procedure, shortened: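 Fluorescence polarization competition: CIB1-GST (1 uM final) preincubated with compound 15 min at room temperature, then FITC-labeled alphaIIb peptide (100 nM final) added for another 15 min. Polarization read at Ex 480/Em 540.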

SMILES | Potency
CCOC(=O)c1cc(C#N)c(N2CCC(C(=O)NS(=O)(=O)Cc3ccccc3)CC2)nc1C | inactive
Fc1ccc2nc(CCC#Cc3ccccn3)cn2c1 | inactive
O=C1CCC(=O)N(O)CCCCCNC(=O)CCC(=O)N(O)CCOCCNC(=O)CCC(=O)N(O)CCCCCN1 | inactive
COc1ccc2[nH]c3c(-c4cccc5ccccc45)nccc3c2c1 | inactive
CC(C)=C/C=C\[C@H](C)[C@H]1CC[C@]2(C)C[C@@H]3C(C)=CC(=O)C3/C(CO)=C\C[C@@H]12 (stereo partly drawn) | inactive
c1ccc(N2CCN(CCc3nn[nH]n3)CC2)cc1 | inactive
O=C(OCC1=CC(O)C2C=CO[C@@H](O[C@@H]3O[C@H](CO)[C@@H](O)[C@H](O)[C@H]3O)C12)c1ccccc1 (stereo partly drawn) | inactive
CCCCNc1ccc(-c2ccc(CN3CCOCC3)cn2)c(NC2CCC(O)CC2)c1 (stereo not drawn) | inactive
Cc1c2cc(c(C(=O)O)c1C)OC1OC(C(O)C(O)C1O)C(O)C(O)C1OC(O2)C(O)C(O)C1O (stereo not drawn) | inactive
O=C(OC[C@H]1O[C@H](O[C@]2(CO)O[C@H](CO)[C@@H](O)[C@@H]2O)[C@H](O)[C@@H](O)[C@@H]1O)c1ccccc1 | inactive
O=C(Nc1ccn[nH]1)c1c(F)cccc1F | inactive
C=C1CCC2C(C)(C(=O)O)CCCC2(C)C1CC/C(=C\CO)CO (stereo not drawn) | inactive
C=C[C@H]1[C@H](O[C@@H]2O[C@H](CO)[C@@H](O)[C@H](O)[C@H]2O)OC=C(C(=O)OC)[C@H]1CC(=O)O | inactive
O=C(O)[C@@H]1C[C@H]2C[C@@H](CCc3nn[nH]n3)CC[C@H]2CN1 | inactive
C[C@@H](Oc1cc(-n2cnc3ccc(OC4CCN(C)CC4)cc32)sc1C(N)=O)c1ccccc1C(F)(F)F | inactive
CC(C)(F)C[C@@H](N[C@@H](c1ccc(-c2ccc(S(C)(=O)=O)cc2)cc1)C(F)(F)F)C(=O)NC1(C#N)CC1 | inactive
OCCc1ccc(O[C@@H]2O[C@H](CO)[C@@H](O)[C@H](O)[C@H]2O)cc1 | inactive
CC(=O)OC1CC2C3(C)CCC(OC(=O)CC(=O)O)C(C)(C)C3CCC2(C)C2(C)CCC(C3(C)CCC(=O)O3)C12 (stereo not drawn) | inactive
CC1(C)CCCC2(C)C1C(O)C=C(CO)C2(O)CO (stereo not drawn) | inactive
CC1CCC2(OC1)OC1CC3C4CCC5C[C@@H](O[C@@H]6O[C@H](CO[C@@H]7OC[C@@H](O)[C@H](O)[C@H]7O)[C@H](O)[C@H](O)[C@H]6O)CC[C@]5(C)C4CC[C@]3(C)C1C2C (stereo partly drawn) | inactive
C=C1CCC2C(C)(C)CCC[C@]2(C)[C@H]1C/C=C(\CO)C(=O)C(=O)O (stereo partly drawn) | inactive
NC(=O)Nc1cc(-c2cccc(F)c2)sc1C(=O)NC1CCCNC1 (stereo not drawn) | inactive
CCNC(=O)C1OC(n2cnc3c(N)nc(NCCc4ccc(CCC(=O)O)cc4)nc32)C(O)C1O (stereo not drawn) | inactive
C[C@]1(CO)CCC[C@]2(C)C3=C(CCC12)COC3 (stereo partly drawn) | inactive
COC(=O)C[C@H]1C(C)(C)[C@H](OC(C)=O)C2CC3=C4CC(=O)O[C@@H](c5ccoc5)[C@]4(C)CCC3[C@@]1(C)C2=O (stereo partly drawn) | inactive
CCC1=CC2CN(C1)Cc1c([nH]c3ccccc13)[C@@](C(=O)OC)(c1cc3c(cc1OC)N(C)[C@H]1[C@@](O)(C(=O)OC)[C@H](OC(C)=O)[C@]4(CC)C=CCN5CC[C@]31[C@@H]54)C2 (stereo partly drawn) | inactive
COc1c2ccoc2cc2oc(CO[C@@H]3O[C@H](CO)[C@@H](O)[C@H](O)[C@H]3O)cc(=O)c12 | inactive
COc1ncc(Nc2ncc([C@H](C)N3CCN(S(C)(=O)=O)CC3)cc2-c2nc(C)nc(N)n2)cc1F | inactive
